Screens from PubChem BioAssay.
GDH-TPI counter: counter-screen for M. tuberculosis FBA inhibitors: GDH-TPI coupled enzymes. GDH-TPI coupled enzyme counterscreen, NADH absorbance. inhibition, % at 4.8 µM. 360,000 compounds, 1.2% hits;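 further: 0% = DMSO wells and 100% = wells lacking the enzyme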
RecA splice inh: Mtb RecA intein splicing inhibition. cell-free RecA intein splicing, fluorescence. P9WHJ3. 290,000 compounds, 0.75% hits. inhibition, % (no concentration beside the values). AID 2221; in the data active means inhibition above about 30%; inconclusive means no clear call, values can overlap the other calls;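 further: 0% = vehicle wells and 100% = reference inhibitor control wells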
FBA Mtb inh: inhibitors of M. tuberculosis fructose-bisphosphate aldolase. P9WQA3. purified M. tuberculosis FBA, fluorescence read-out. inhibition, % at 1 µM. 360,000 compounds, 2.3% hits; in the data active means inhibition above about 27%;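 further: 0% = vehicle and 100% = reference inhibitor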
Target sequence (P9WQA3 whole entry, looked up): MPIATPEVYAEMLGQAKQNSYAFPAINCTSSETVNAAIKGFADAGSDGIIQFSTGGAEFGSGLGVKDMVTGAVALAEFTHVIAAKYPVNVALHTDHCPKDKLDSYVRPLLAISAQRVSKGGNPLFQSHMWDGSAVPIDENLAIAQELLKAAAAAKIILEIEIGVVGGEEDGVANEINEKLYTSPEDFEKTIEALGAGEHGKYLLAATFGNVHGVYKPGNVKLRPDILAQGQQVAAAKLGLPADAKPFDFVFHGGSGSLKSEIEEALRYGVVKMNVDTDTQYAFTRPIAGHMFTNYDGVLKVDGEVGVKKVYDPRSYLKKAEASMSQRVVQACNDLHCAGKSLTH
CCHFV vOTU inh: CCHFV vOTU protease inhibition. Pep-AMC fluorescence. 370,000 compounds, 0.55% hits. inhibition, % at 11.5 µM; further: 0% = vehicle wells with enzyme and 100% = no enzyme wells
GFP chromophore: counter-screen GFP chromophore formation inhibition; cell-free GFP chromophore formation, fluorescence; EC50, µM; 2,100 compounds, 83% hits; shares compounds with RecA splice inh; AID 434968; call rule not given here
* marks the source's active call; other numbers are inactive results; ? = inconclusive; . = no result shown. The list is not random: actives were taken first. Their share in the collection is about 4.2%. Unless noted, no stated cut-off is given here; in the data, active means inhibition above about 30%; inactive means the rest.

SMILES | GDH-TPI counter | RecA splice inh | FBA Mtb inh | CCHFV vOTU inh | GFP chromophore
C#CCNC(=O)C[C@H]1C[C@@]2(C(=O)OC)C(=C[C@H](C3CCCC3)O[C@@H]2C)N(CCC2=CCCCC2)C1=O | . | . | . | 8 | .
COc1cccc(-c2[nH]nc3c2C(c2ccoc2)C(C#N)=C(N)O3)c1 (centres undefined) | 27 | 82* | 3 | 13 | 9.8*
Cc1cccc(-c2nc3c(c(SCC(=O)N4CCOCC4)n2)COC(C)(C)C3)c1 | 2 | 4 | -5 | 0 | .
O=C(O)CCCC(=O)Nc1nc2n(n1)C(c1ccc(F)cc1)CC(c1ccc(Cl)cc1)N2 (centres undefined) | 2 | -2 | 10 | -10 | .
Cc1[nH]n(-c2ccccc2)c(=O)c1C(c1ccc([N+](=O)[O-])cc1)c1c(C)[nH]n(-c2ccccc2)c1=O | 11 | 95* | -9 | . | 1.6*
CC(NC(=S)NC1CCC(C(C)(C)C)CC1)c1ccccc1 (centres undefined) | 7 | 4 | -1 | -8 | .
Cc1oc(S(=O)(=O)N2CCOCC2)cc1C(=O)Nc1ccc(Cl)cc1 | 1 | 0 | -2 | 6 | .
COc1ccccc1CNC(=O)c1oc2ccccc2c1C | -6 | 1 | 1 | -2 | .
O=C(O)CN1C(=O)/C(=C\c2cccc(OC(=O)c3ccco3)c2)SC1=S | 16 | 31* | -5 | 8 | >38
O=C(NCc1ccc(Cl)cc1)C1CCCN1C(=O)Nc1ccccc1 (centres undefined) | 2 | 1 | -1 | 2 | .
O=C(CCl)c1ccc(Cc2ncc(C(F)(F)F)cc2Cl)s1 | 1 | 79* | 0 | 23 | 3.4*
O=C1CN(C(=O)COC(=O)c2c(F)cccc2Cl)c2ccccc2N1 | -8 | . | -2 | 23 | .
Cc1[nH]nc2c1C(c1ccsc1C)C(C#N)=C(N)O2 (centres undefined) | 10 | 48* | -5 | 14 | 28*
CCn1c(C(=O)NCCCc2ccccc2)cc2sccc21 | 6 | 1 | 1 | 0 | .
CCN(CC)C(=O)Cc1cc(C(=O)O)c2ccccc2n1 | 6 | 1 | 5 | 3 | .
C=C(c1ccccc1)c1ccc(N(C)C)cc1 | 10 | -4 | 2 | -13 | .
COc1ccc(N(C)C(=O)c2cc3c(s2)-c2c(C)cccc2OC3)c(OC)c1 | 31* | 33* | 6 | -12 | >38
Cc1ccc(CN2CCC[C@]3(N[C@H](c4ccc(C(F)(F)F)cc4)[C@@H]4C(=O)N(Cc5ccccc5)C(=O)[C@@H]43)C2=O)cc1 | 2 | . | -2 | 20 | .
O=C1C=C(N(CCO)Cc2ccccc2)c2ccccc2C1=O | 9 | 88* | 0 | . | 0.6*
CCn1cc(C(=O)O)c(=O)c2cc(F)c(N3CCN(C(=S)NC(=O)c4ccccc4Cl)CC3)cc21 | 11 | 1 | 3 | 6 | .
CC(=O)c1ccc(OCC(=O)OCC(=O)Nc2sccc2C(N)=O)cc1 | -4 | . | -4 | 8 | .
O=C(CN(c1ccc(Br)cc1)S(=O)(=O)c1ccc(Cl)c([N+](=O)[O-])c1)NCC1CCCO1 (centres undefined) | 0 | . | -2 | 8 | .
Cc1ccccc1NC(=O)C(=Cc1ccc(C(=O)O)cc1)C(=O)Nc1ccccc1C | -1 | 68* | -5 | 1 | 16*
N#CC1=C(O)CCCn2c1nc1ccccc1c2=O | 22 | 0 | 6 | 19 | .
Cc1c(Cc2ccccc2)c(=O)oc2c(O)c(O)ccc12 | 5 | 7 | 1 | 11 | .
SMILES | GDH-TPI counter | RecA splice inh | FBA Mtb inh | CCHFV vOTU inh | GFP chromophore
CC(C)Cn1c(N)c(S(=O)(=O)c2cccs2)c2nc3ccccc3nc21 | 23 | 47* | 142* | -149 | 29*
COc1ccc(NC(=O)CSc2nc(=O)n(CCN(C)C)c3c2CCCC3)cc1OC | -5 | 2 | 0 | 1 | .
CCOC(=O)N1CCC2(CC1)C(C#N)=C(N)Oc1n[nH]c(C)c12 | 5 | 80* | 2 | 10 | 13*
O=C(O)/C=C/C(=O)Nc1ccc(SC(F)(F)C(F)(F)C(F)(F)F)cc1 | -3 | 67* | -5 | 16 | 37*
Fc1ccc(Sc2nc(-c3ccccc3)nnc2C(F)(F)F)cc1 | -3 | 71* | -4 | 11 | 0.89*
Cc1ccc(S(=O)(=O)N(C)[C@H]2C[C@H]3c4cc(-c5ccccc5C)ccc4CCN3C[C@H]2[C@H](C)O)cc1 | . | . | . | -2 | .
Cc1ccc(C(=O)n2c(-c3ccccc3)cnc2SCC(=O)Nc2ccccc2)cc1 | -4 | 7 | -1 | -15 | .
O=C(OCn1ncc(Br)c(Br)c1=O)c1ccc(F)cc1 | -1 | 73* | 0 | . | 2.2*
CC(=O)O[C@]1(C(C)=O)CC[C@H]2[C@@H]3C[C@H](C)C4=CC(=O)CC[C@]4(C)[C@H]3CC[C@@]21C | -2 | 4 | 0 | 3 | .
CCc1nnc(NC(=O)c2nc(Cl)ccc2Cl)s1 | 6 | 8 | -2 | -8 | .
Oc1ccc(/C=N/Nc2ccc(C(F)(F)F)cn2)c(O)c1 | 24 | 42* | -2 | 22 | >38
Cc1ccc(S(=O)(=O)N2CC3(O)CN(C(=O)OC(C)C)N(C(=O)OC(C)C)CC3(OC(=O)NCC3CCCCC3)C2)cc1 (centres undefined) | 1 | . | 1 | 24 | .
O=C(O)c1cccc(Nc2cc(Cl)c3nonc3c2[N+](=O)[O-])c1 | 2 | 88* | -18 | 13 | 4.8*
N#C/C(=C\c1ccc(O)c([N+](=O)[O-])c1)c1nc2ccccc2s1 | 6 | 51* | -20 | 24 | 23*
N#CC(c1ccccc1)c1cnccn1 (centres undefined) | -14 | 33* | 2 | -10 | >38
CC(C)n1c(O)c(N=NC(=O)CNC(=O)Cc2ccc(Cl)cc2)c2ccccc21 | 29 | -3 | -3 | 14 | .
COCc1[nH]nc2c1C(c1ccc(OC)c(OC)c1)C(C#N)=C(N)O2 (centres undefined) | 9 | 56* | 4 | 8 | 31*
Nc1ncnc2c1C(c1ccccc1)c1c(ccc3ccccc13)O2 (centres undefined) | 9 | . | 0 | -4 | .
COc1ccc(C(N)c2nccc3cc(OC)c(OC)cc23)cc1OC (centres undefined) | 27 | 92* | 6 | . | >38
CN(C)S(=O)(=O)Nc1ccccc1C(N)=O | 0 | 0 | 21 | -20 | .
Cc1ccc(C(=O)C2C(c3ccc(-c4ccccc4[N+](=O)[O-])o3)NC(=O)NC2(O)C(F)(F)F)cc1 (centres undefined) | 4 | 83* | 1 | 21 | 22*
O=c1cc(-c2ccc(Cl)c(Cl)c2)[nH][nH]1 | 8 | 88* | -4 | 21 | 6.6*
CC1=NN(c2ccccc2)C(=O)C1/C=C1\C(=O)NC(=O)N(c2ccc(C)c(C)c2)C1=O (centres undefined) | 2 | 41* | -3 | 14 | 16*
OCCNc1cnc2ccccc2n1 | 11 | -2 | 27 | -20 | .
Cc1ccc(N2C(=O)C(Cl)=C(N3CCCCCC3)C2=O)cc1 | 8 | 9 | -3 | 1 | .
COc1ccc(C(=O)N/N=C\c2coc3ccc(Cl)cc3c2=O)cc1 | 9 | 37* | 0 | -10 | 38*
CC(=O)N1CCC2(CC1)C(C#N)=C(N)Oc1n[nH]c(CSc3ccc(C)cc3)c12 | 8 | 74* | 3 | -11 | 23*
CCCC#Cc1ccc(CC[C@H]2O[C@H]3CC[C@@H](CO)O[C@H]3C[C@H]2NC(=O)CN2CCOCC2)cc1 | . | . | . | 12 | .
Nc1c(N2CCCC2)cc(Cl)c2nonc12 | 14 | 70* | -1 | . | 5.1*
Cc1oc(-c2ccc(Cl)cc2)nc1CS(=O)CC(=O)NCc1ccccn1 (centres undefined) | 3 | 2 | 1 | 17 | .
